Only some compounds are listed: those with a hit (about 4.6% of all), similar ones and a draw of the others.
MARV entry inh – Marburg virus entry inhibition; Marburg virus pseudotyped entry inhibition, cell reporter; Potency, µM (highest dose often 37.8 µM), usual class: inhibitors; 300,000 tested, 1.8% active; calls by dose curve; tested in HEK293 cells
HCV inh – blocks hepatitis C virus; AID 651820; 340,000 tested, 3.4% active; Potency, µM (titrated, usually from 41.8 µM), usual class: inhibitors; Huh7.5.1 HCVcc-Cre infection, luciferase reporter, 44 h; active = well fitted inhibition curve with a large enough effect; inconclusive = small, poorly fitted or top-dose-only effect, or another doubt; inactive = no such curve, though single readings can be large or run the other way
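Seed cells (1,000/well) for 4 h; treat with compound and infect with HCVcc-Cre, moi about 0.5. Incubate 44 h, then detect luciferase activity.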
VACV mCherry inh – vaccinia inhibition (mCherry reporter) | Vaccinia virus mCherry reporter infection, fluorescence | Potency, µM (top dose mostly 36.5 µM), hits mostly inhibitors | 310,000 tested, 0.63% active | AID 720579; calls by dose curve; tested in A549 cells; also: nearly all actives have a fitted effect of over 35% in size
LASV entry inh – inhibitors of Lassa virus binding or cell entry; 300,000 tested, 1.2% active; Potency, µM (series often up to 37.9 µM), most hits filed as inhibitors; Lassa virus pseudotype entry inhibition, cell reporter; calls by dose curve; tested in HEK293 cells; also: nearly all actives have a fitted effect of over 50% in size
VACV Venus inh – inhibitors of vaccinia virus (Venus reporter). Vaccinia virus Venus reporter expression, fluorescence. Potency, µM (highest dose often 36.5 µM), usual class: inhibitors. 330,000 tested, 0.46% active; calls by dose curve; tested in A549 cells; also: nearly all actives have a fitted effect of over 30% in size
Each line names hits and unclear results; the compound was inactive in the other large screens.

COc1ccc(C(=O)NCc2nc(-c3ccccc3NC(=O)c3cc(C)oc3C)oc2C)cc1F	none (no result: MARV entry inh, HCV inh, LASV entry inh)
C=C1CCN(C(C)C(=O)OC)S(=O)(=O)c2ccccc21 (configuration not stated)	none (no result: MARV entry inh, LASV entry inh)
Cc1ccccc1OCc1nnc(SCc2cc(=O)c3ccc(C)c(C)c3[nH]2)n1C	none (no result: MARV entry inh, HCV inh)
CC(=O)c1cccc(NC(=O)Nc2ccc3c(c2)N(C)C(=O)CS3)c1	HCV inh 3.2µM
CC(=O)c1c(N2CCOCC2)nc2ccc(Cl)cc2c1-c1ccccc1	MARV entry inh inconclusive, HCV inh inconclusive, LASV entry inh inconclusive
Nc1ncnc2c1ncn2[C@@H]1O[C@H](CNC(=O)[C@@H](N)CO)[C@@H](O)[C@H]1O	VACV Venus inh inconclusive (no result: MARV entry inh, LASV entry inh)
Cc1ccc(-c2cc(C(F)F)n3ncc(C(=O)N4CCc5ccccc5C4)c3n2)cc1	HCV inh 11µM, VACV Venus inh inconclusive (no result: MARV entry inh, LASV entry inh)
O=C(C#Cc1ccccc1)c1cccc([N+](=O)[O-])c1	MARV entry inh 13µM, HCV inh inconclusive, LASV entry inh inconclusive
CCOC(=O)N/N=C1\C[C@@H](O)[C@@H](O)[C@@H]2[C@@H]3C(=O)N(C4CCCCC4)C(=O)[C@@H]3CC[C@H]12	none (no result: HCV inh, VACV mCherry inh, LASV entry inh, VACV Venus inh)
COc1ccc(NC(=O)c2ccc(Cl)c(S(=O)(=O)N3CC(C)OC(C)C3)c2)cn1 (configuration not stated)	HCV inh 3.2µM (no result: MARV entry inh, VACV mCherry inh, LASV entry inh, VACV Venus inh)
CCN(CC)S(=O)(=O)c1cccc(NC(=O)CCSc2ccc(Cl)cc2)c1	MARV entry inh inconclusive, HCV inh inconclusive, VACV mCherry inh inconclusive, LASV entry inh 13µM, VACV Venus inh inconclusive
CC(=O)Nc1ccc(/C(C)=N/Nc2nc(Nc3cccc4ccccc34)nc(N3CCOCC3)n2)cc1	MARV entry inh 1.4µM, HCV inh inconclusive, LASV entry inh inconclusive, VACV Venus inh inconclusive
CC1(C)CC(NC(=O)c2cccc(S(=O)(=O)N(Cc3ccccc3)c3ccccc3)c2)CC(C)(C)N1	MARV entry inh inconclusive, HCV inh 2.2µM, VACV Venus inh inconclusive
Cc1cc(=O)c(C(=O)NCCc2ccccn2)c2n1-c1ccccc1SC(c1cccs1)C2 (configuration not stated)	none (no result: MARV entry inh, HCV inh, LASV entry inh)
CC1CN(c2ccc([N+](=O)[O-])c(NCCOc3ccc(Cl)cc3)c2)CC(C)N1 (configuration not stated)	HCV inh 8.91µM (no result: MARV entry inh, VACV mCherry inh, LASV entry inh, VACV Venus inh)
O=S(=O)(c1ccccc1)[C@@]1(c2ccc(Br)cc2)C[C@@H]2ON=C(c3ccccc3)[C@@H]2C1	HCV inh 10µM (no result: MARV entry inh, LASV entry inh)
COc1ccc(OC)c(-c2cc(Cl)c3c(c2)CC(CNC(=O)C(C)N2CCOCC2)O3)c1 (configuration not stated)	none (no result: MARV entry inh, HCV inh, LASV entry inh)
Cc1ccc2cc(CN(CC3CCCO3)C(=S)NCc3ccco3)c(=O)[nH]c2c1C (configuration not stated)	MARV entry inh 0.63µM, HCV inh inconclusive, LASV entry inh 5.8µM
C[C@H]1[C@H](C)CC[C@]2(C(=O)O)CC[C@]3(C)C(=CC[C@@H]4[C@@]5(C)C[C@@H](O)[C@H](O)C(C)(C)[C@@H]5CC[C@]43C)[C@H]12	VACV mCherry inh inconclusive, VACV Venus inh 13µM
CCN(CC)c1cc(C)c2cc(NC(=O)/C=C/c3cc(OC)c(OC)c(OC)c3)ccc2n1	MARV entry inh inconclusive, LASV entry inh inconclusive (no result: HCV inh)
COC(=O)C1C=CC(OC2OC(COC(C)=O)C(OC(C)=O)C(OC(C)=O)C2OC(C)=O)n2c(=O)n(-c3ccccc3)c(=O)n21 (configuration not stated)	MARV entry inh inconclusive, HCV inh 10µM, VACV mCherry inh 10µM, LASV entry inh inconclusive, VACV Venus inh inconclusive
CC(C)CNC(=O)c1cc2nc(C3CC3)cc(C(F)(F)F)n2n1	HCV inh 7.9µM (no result: VACV mCherry inh, VACV Venus inh)
OC1(c2cccc(C(F)(F)F)c2)CCN(c2ncnc3c2[nH]c2ccccc23)CC1	MARV entry inh inconclusive, HCV inh inconclusive, VACV mCherry inh inconclusive, VACV Venus inh inconclusive
Cc1cc2oc(=O)c(CC(=O)NCCCN(C)C)c(C)c2c2occ(C(C)(C)C)c12	MARV entry inh inconclusive, HCV inh 10µM, VACV mCherry inh 13µM, LASV entry inh inconclusive, VACV Venus inh inconclusive
COC1=C[C@H](C(=O)NC2CCN(Cc3ccccc3)CC2)[C@@]2(C)Cc3ccccc3[C@@H]2CC1=O	none (no result: HCV inh, VACV mCherry inh, LASV entry inh, VACV Venus inh)
O=C(NCC(c1ccc2c(c1)OCO2)N1CCOCC1)c1c(F)cccc1F (configuration not stated)	LASV entry inh inconclusive (no result: MARV entry inh, HCV inh)
C[C@@H]1[C@H](c2ccccc2)OCCS(=O)(=O)N1Cc1ccc(F)cc1	none (no result: MARV entry inh, HCV inh, LASV entry inh)
COc1ccc(NC(=O)c2ccc(Cl)c(S(=O)(=O)N3CCc4ccccc4C3)c2)cn1	MARV entry inh inconclusive, HCV inh 11µM, LASV entry inh inconclusive (no result: VACV mCherry inh, VACV Venus inh)
Cc1cccc(N=C2NC(=O)/C(=C/c3cccn3C)S2)c1C	MARV entry inh 8.91µM, HCV inh inconclusive, LASV entry inh inconclusive
O=C(Cc1cccc2ccccc12)NCC(=O)N1CCN(CC(=O)Nc2ccc(F)cc2)CC1	none (no result: MARV entry inh, HCV inh, LASV entry inh)
CC(C)CC(=O)NC(c1cccs1)c1ccc2cccnc2c1O (configuration not stated)	MARV entry inh 10µM, HCV inh 2.8µM, VACV mCherry inh 6.3µM, LASV entry inh inconclusive, VACV Venus inh inconclusive

Compound activity deposited in PubChem by National Center for Advancing Translational Sciences (NCATS).
